Compound activity (PubChem)
hcDAF-12 act = activates DAF-12 receptor from parasite H. contortus; HEK293 hcDAF-12 lit1-tk-luc reporter, luminescence; 0% DMSO, 100% Δ7-dafachronic acid; activation, % at 6.8 µM; 370,000 tested, 1.4% active; AID 652067;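 active = activation above the mean of all tested compounds plus 3 SD, cut at about 5.5% in these data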;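 note: 100% = response to 3 µM Δ7-dafachronic acid high control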
DAX1 inh-1 = inhibitors of DAX1 repression of SF-1 activated StAR promoter. HEK293T StAR-luciferase reporter, SF-1/DAX-1 repression relief. inhibition, % at 6.8 µM. 370,000 tested, 1.1% active. AID 652010;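 active = inhibition above the mean over all tested compounds plus 3 SD, cut at about 3.6% in these data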;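 note: 0% = DAX-1 cells with DMSO and 100% = cells lacking DAX-1 with DMSO; higher inhibition means more luminescence from relief of DAX-1 repression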
hgDAF-12 ag = hgDAF-12 agonism, primary luciferase screen; HEK293 GAL4-hgDAF12 UAS-luciferase reporter, agonist luminescence; normalized to butyrate control; 370,000 tested, 1.8% active; activation, % at 6.8 µM; AID 687014;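 active = activation above a cutoff set at the mean of all screened compounds plus 3 SD, cut at about 10% in these data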;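 note: 0% = DMSO wells and 100% = sodium butyrate wells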
ssDAF12 agonist = activators of S. stercoralis DAF-12 nuclear receptor | HEK293 ssDAF-12/GRIP1 lit1-tk-luc reporter, luminescence; % of 3 µM dafachronic acid response | activation, % at 6.8 µM | 370,000 tested, 1% active | AID 652126;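 active = activation above the mean over all tested compounds plus 3 SD, cut at about 0.9% in these data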;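 note: 0% = DMSO-only wells and 100% = 3 µM delta7-dafachronic acid wells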
DAX1 inh-2 = inhibits human nuclear receptor DAX1. P51843. HEK293 Gal4-DAX1 luciferase reporter, luminescence. inhibition, % at 6.75 µM. 340,000 tested, 0.99% active. AID 504766;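 active = inhibition above the mean over all tested compounds plus 3 SD, cut at about 4.2% in these data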;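 note: 0% = DAX1-transfected cells with DMSO and 100% = empty-vector control cells with DMSO; inhibition shows as a rise in luminescence from relieved DAX1 repression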
Target sequence (P51843 207-470 limits assumed): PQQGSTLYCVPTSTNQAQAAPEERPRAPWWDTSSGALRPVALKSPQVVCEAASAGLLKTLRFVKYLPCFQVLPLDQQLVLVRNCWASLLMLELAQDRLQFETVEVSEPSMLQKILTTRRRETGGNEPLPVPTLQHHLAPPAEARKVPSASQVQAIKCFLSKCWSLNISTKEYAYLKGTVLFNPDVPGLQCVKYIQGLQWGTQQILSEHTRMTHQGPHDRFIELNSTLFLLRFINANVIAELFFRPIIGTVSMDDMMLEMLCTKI
SMARCA2 activ = increases SMARCA2 function in MMTV reporter cells; MG213 cells, MMTV-luciferase reporter, dexamethasone, overnight; activation, % at 9.1 µM; AID 652017; 370,000 tested, 1% active; in the data active = activation above about 7.8%;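 note: 0% = vehicle wells and 100% = reference activator wells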
SMARCA2 act conf = confirmation of SMARCA2 (BRM) function activators | 3,500 tested, 30% active | AID 652260 | activation, % at 9.1 µM | MG213 cells, MMTV-luciferase with dexamethasone, luminescence, overnight; MG213 cells expressing E1A, Rb sequestered; DMSO wells 0%, reference activator 100% | shares compounds with SMARCA2 activ;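 active = activation above its plate's cutoff, the mean activation of tested wells plus 3 SD, cut at about 7.9% in these data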
VP16 Luc act = GAL4-VP16 reporter activation counter-screen; HEK293 GAL4-VP16 pG5luc reporter, luciferase luminescence; scaled: DMSO wells 0%, SAHA wells 100%; shares compounds with SMARCA2 activ; activation, % at 9.1 µM; 3,500 tested, 41% active; AID 686939;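 active = activation above the solvent-only control well mean plus 3 SD, averaged across control plates, cut at about 5.2% in these data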
* = called active by the depositor; / = not tested or not shown. The list is not random: actives were taken first. Their share in the collection is about 4.8%.

SMILES | hcDAF-12 act | DAX1 inh-1 | hgDAF-12 ag | ssDAF12 agonist | DAX1 inh-2 | SMARCA2 activ | SMARCA2 act conf | VP16 Luc act
O=C(CC1CCCC1)Nc1ccc2c(c1)CCC2 | 1 | 2 | 12* | -1 | 0 | 9.0* | 13* | 2
c1ccc(-c2nc(NCc3cccnc3)c3ccccc3n2)cc1 | / | / | / | / | 0 | / | / | /
CCn1c(SCC(=O)c2ccc(-c3ccccc3)cc2)nnc1-c1ccccc1OC | -2 | -1 | -3 | -2 | / | -1 | / | /
Clc1ccc2c(c1)-c1ccccc1C1=NCCN12 | 2 | -1 | 2 | 0 | 1 | 16* | 313* | 5
Cc1ccc(/C=C2/NC(=O)[C@H](C)NC2=O)cc1 | 1 | 1 | 1 | -1 | 0 | 8.4* | 2 | 3
CCOc1ccc(CCNC(=O)C2CCCCC2)cc1OCC | -3 | / | -1 | -2 | / | / | / | /
COC(=O)/C=C1\C(=O)N(c2nc3ccccc3s2)C(=S)N1c1ccc(F)cc1 | -1 | -1 | 0 | -1 | 0 | 8.6* | 3 | 3
COc1cccc(-c2onc3ccc(C(C)=O)cc23)c1 | 2 | 1 | 2 | -1 | 2 | 8.4* | 6 | 2
Cc1c(C(=O)Nc2cccc(S(=O)(=O)N3CCOCC3)c2)oc2ccc(Br)cc12 | -1 | 0 | 3 | -1 | 1 | 2 | / | /
CC(=O)Nc1ccc(/C(C)=N/NC(=O)c2ccncc2)cc1 | -1 | 0 | 2 | -1 | 0 | -2 | / | /
COC(=O)[C@]12C[C@H](CC(=O)N3CCCC3)C(=O)N(Cc3ccccc3)C1=C[C@H](C(C)C)O[C@@H]2C1CC1 | 0 | 0 | 1 | -1 | / | 7 | / | /
COC(=O)[C@]12C[C@H](CC(=O)N3CCN(C(=O)c4ccco4)CC3)C(=O)N(Cc3ccccc3)C1=C[C@H](COCc1ccccc1)O[C@@H]2C | -2 | 0 | -3 | -2 | / | 0 | / | /
CCOC(=O)C(=CNCC(=O)O)C(=O)OCC | 1 | 0 | 0 | -2 | -1 | 11* | -2 | 0
COc1ccc(-n2c(SCC(=O)c3ccc4ccccc4c3)nnc2-c2ccccc2)cc1 | -3 | -1 | 0 | -1 | / | -4 | / | /
Cc1ccc2c(COC(=O)C3=COCCO3)cc(=O)oc2c1 | 0 | 2 | 7 | -1 | 0 | 8.5* | 0 | 8.4*
N/C(=N\OC(=O)c1cccs1)c1cccc([N+](=O)[O-])c1 | 2 | 1 | 6 | 0 | 1 | 11* | 2 | 6.5*
Cc1oc(C(C)(C)C)cc1C(=O)NCc1ccc2c(c1)OCO2 | -3 | 0 | 2 | 1 | 0 | 8.8* | 3 | 0
F[B-](F)(F)c1cncnc1 | 1 | 0 | 7 | -1 | / | 2 | / | /
CCCCc1c(-c2ccccc2OC)ncn1Cc1cccc(OC)c1 | -2 | -1 | -3 | -1 | / | -6 | / | /
CCOC(=O)C1(C(=O)OCC)Cc2c([nH]c3ccccc23)[C@]2(N1)C(=O)N(C)c1ccc(Br)cc12 | 3 | -1 | -1 | 0 | / | -4 | / | /
CCc1nc2ccc(C(=O)NCC3CCCCC3)cn2c1N(CCC(C)C)CCN(C)C | -2 | 0 | -1 | -1 | / | -1 | / | /
COc1ccc(-c2cc(C)no2)cc1S(=O)(=O)Nc1ccc(NC(C)=O)cc1 | -1 | 0 | -2 | -1 | 1 | 8.7* | -2 | 2
S=C1SCN(Cc2cccnc2)CN1Cc1cccnc1 | -1 | 0 | 0 | -2 | -1 | 12* | -8 | 0
O=C(NNC(=O)c1ccccc1Cl)c1ccncc1 | -1 | -1 | 2 | -1 | 0 | 8.7* | -4 | 0
COc1cccc(/C=N/Nc2ncccc2[N+](=O)[O-])c1OC | 2 | 2 | 3 | -1 | -7 | -1 | / | /
SMILES | hcDAF-12 act | DAX1 inh-1 | hgDAF-12 ag | ssDAF12 agonist | DAX1 inh-2 | SMARCA2 activ | SMARCA2 act conf | VP16 Luc act
COC(=O)C1CN(C2CCCC2)CCS(=O)(=O)N1Cc1cn(Cc2ccc(F)cc2)nn1 (configuration not stated) | -2 | 0 | 0 | -1 | / | 3 | / | /
COc1ccccc1C(=O)N1CCC2CCN(C(=O)OC(C)(C)C)C2C1 (configuration not stated) | -1 | -2 | 2 | 0 | / | -6 | / | /
O=C(CSc1ccccc1F)Nc1ccc2c(c1)OCO2 | 2 | 2 | 11* | -1 | 1 | 11* | 6 | 5.7*
Cc1ccc(Cn2cc(COC(=O)N3CCCC3)nn2)cc1 | -4 | 0 | -1 | 0 | / | -2 | / | /
O=C(c1coc2ccc(O)cc12)C1CC1 | -1 | 0 | 2 | -1 | 0 | 2 | / | /
CCCc1cnc(N2CCN(C(=S)NC)CC2)nc1 | 4 | 1 | 7 | 0 | 2 | 8.4* | 7 | 7.7*
C[C@H](O)[C@@H]1CN2CCc3c([nH]c4cccc(-c5ccccc5)c34)[C@@H]2C[C@@H]1N(C)C(=O)Nc1ccccc1 | -1 | -1 | 1 | -1 | / | -1 | / | /
CCCCN(C)CCCNC(=O)c1cc(=O)[nH]c2ccc(S(=O)(=O)N3CCCCC3C)cc12 (configuration not stated) | -1 | 0 | 2 | -1 | 0 | 8.2* | 0 | 1
CCn1c(=O)cc(SCC(=O)N2CCCCC2)c2ccccc21 | 0 | 0 | 0 | -1 | 1 | 5 | / | /
CNc1cccc(-c2ccc(C(=O)N3CCOCC3)cc2)n1 | 1 | 2 | 5 | 0 | / | 10* | 8 | 0
COc1cc(/C=C2\NC(=S)NC2=O)ccc1OCc1cccc(C(=O)O)c1 | 4 | 1 | 2 | 0 | 0 | 0 | / | /
Cc1ccc(-n2c(SCC(N)=O)nc3c(c2=O)C2(CCCC2)Cc2ccccc2-3)cc1 | 0 | 0 | -1 | -1 | -3 | 8.0* | -2 | -1
COCCN(C(=O)c1ccccc1OC1CCN(S(C)(=O)=O)CC1)C(C)C | -1 | 0 | -4 | -2 | 0 | 8.1* | 0 | 1
O=C(Cc1c[nH]c2ccccc12)Nc1ccc(Nc2cccnc2)c(-c2ccc(OC(F)(F)F)cc2)c1 | 1 | -1 | 0 | -1 | / | -4 | / | /
Cc1cn([C@H]2C[C@H](O)[C@@H](/C=C/C(=O)NCc3ccco3)O2)c(=O)[nH]c1=O | 2 | -1 | 6 | 0 | / | 10* | -1 | 1
O=C1c2ccccc2-c2c1c1ccccc1c(=O)n2CCO | -1 | -4 | -3 | 0 | -4 | 16* | 14* | 7.7*
